Only some compounds are listed: those with a hit (about 6.9% of all), similar ones and a draw of the others.
SKKanGAS inh – inhibitors of SKKanGAS S. pyogenes growth in kanamycin (SK-promoter or general growth effect) | BacTiter-Glo, 6 h | inhibition, % at 7.5 µM | actives 1.3% (n = 300,000);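 active means mean replicate score, as percent of positive control median, at least 50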;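 further: strain carries kanamycin resistance gene driven by streptokinase promoter and grows in 40 µg/ml kanamycin; loss of luminescence reflects streptokinase promoter inhibition or plain growth inhibition; 0% = median of DMSO wells and 100% = positive control at its reference dose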
GRIN3A LBD mod – modulates the human NR3A ligand-binding domain | actives 2.5% (n = 340,000) | Tm shift relative to glycine control, % at 25 µM | AID 1259313 | NR3A LBD differential scanning fluorimetry, Tm shift; 0% = protein alone, 100% = glycine-bound protein;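 active means melting temperature shift of at least 10% of the positive control shift, at one fixed dose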
MPTP block – permeability transition pore inhibition; inhibition, % at 10 µM; actives 1.4% (n = 360,000); isolated mouse mitochondria, Ca2+ swelling absorbance, 30 min; AID 602449;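 active means inhibition of 50% or more, scaled per plate between neutral and stimulator controls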;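 further: 0% = DMSO wells given calcium and 100% = 1 mM EGTA wells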
CSC inhib – blocks cancer stem cells | actives 1.1% (n = 300,000) | AID 2717 | inhibition, % at 7.5 µM | cancer stem cell-like cells viability, luminescence; in the data active means inhibition above about 75%; tested in HMLE shEcad cells
Beta cell apopt – beta cell apoptosis inhibition. INS-1E cytokine-induced death, ATP luminescence, 48 h; percent of positive-control rescue, neutral wells zero. protection from apoptosis, % (no concentration beside the values). actives 0.8% (n = 300,000);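 active means Every replicate reaches about 75%, or at least half do and their mean reaches it too, limit read from the data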;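 further: 0% = cytokine-treated negative control wells and 100% = positive control rescue; higher means more ATP so stronger rescue from cytokine killing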
Mdm2-MdmX inh – human Mdm2/MdmX binding inhibition. O15151+Q00987. SaOS-2 split-luciferase Mdm2/MdmX complementation, luminescence. inhibition, % at 8 µM. actives 3% (n = 330,000). AID 485346;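 active means inhibition of at least 50% at 8 µM in the primary screen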
Mdm2-MdmX conf – human Mdm2/MdmX binding inhibition, confirmed | shares compounds with Mdm2-MdmX inh | luminescent assay | inhibition, % at 8 µM | actives 55% (n = 10,000) | AID 489028; in the data active means inhibition above about 40%
Full FLuc ctr – full-length luciferase inhibition in Mdm2/MdmX counter-screen; shares compounds with Mdm2-MdmX inh; SaOS-2 full-length luciferase counterscreen, luminescence; inhibition, % at 8 µM; actives 77% (n = 6,200);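 active means mean inhibition at 8 µM reaching about 37%, which flags the compound as non-specific, limit read from the data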;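 further: p53-null SaOS-2 cells with luciferase driven by a doxycycline-inducible promoter; compound on cells about two nights before reading with doxycycline added after day one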
Active calls of the source: *; · = no result given.

SMILES	SKKanGAS inh	GRIN3A LBD mod	MPTP block	CSC inhib	Beta cell apopt	Mdm2-MdmX inh	Mdm2-MdmX conf	Full FLuc ctr
CC(C)[C@H](CO)N(Cc1cccc(F)c1)c1nc(Nc2cccc(Cl)c2)c2ncn(C(C)C)c2n1	35.6	-5.2	-0.7	70.6	23.3	54.9*	4.8	·
COC(=O)C1=C(C)N(Cc2ccccc2)C(=NCc2ccc(OC)cc2)N[C@H]1c1cccc(F)c1	14.8	-1.8	0.1	13.8	4.5	87.5*	46.7*	56.7*
O=c1c2ccccc2sn1-c1ccccc1	100.3*	3.3	5.4	24.4	25.6	76.0*	5.5	·
CC12CCC(C(=O)NCc3ccccc3Cl)(CC1=O)C2(C)C (centres undefined)	-1.0	-2.1	0.2	-9.6	2.6	-8.9	·	·
CCc1ccc(-c2nc(CN3CCC(C(=O)NCc4ccc(F)cc4)CC3)c(C)o2)cc1	-4.0	0.6	1.6	16.0	10.9	57.8*	42.0*	66.6*
O=C1CSC(c2ccccn2)N1c1ccc(F)cc1F (centres undefined)	-2.8	0.0	-2.1	0.6	-0.2	6.3	·	·
Cc1nc(Cl)c(C(=O)NCc2ccccc2)c(C)c1Cl	3.3	-1.8	-1.7	3.3	1.4	17.8	·	·
O=C(Cc1ccccc1)Nc1ccccc1Sc1ccccc1	-4.0	5.6	7.5	13.1	-3.1	-10.3	·	·
Cc1cccc2cc(CN(C(=O)c3cnccn3)C3CCCCC3)c(Cl)nc12	-8.1	1.9	1.1	10.8	-4.4	84.4*	82.6*	36.3*
